The nature of experiment [1]: P-glycoprotein substrates identified in KB-8-5-11 adenocarcinoma cell line, qHTS therapeutic library screen (AID 1346987). Also: nearly all actives have a fitted effect of over 65% in size. Also: potency is read from the fitted curve at half-maximal effect. In a few lines:
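Human cervical adenocarcinoma KB-8-5-11 cells, selected in colchicine to over-express P-gp and assayed without it, were exposed for 72 h to titrated compounds. An ATP-based luminescent viability signal gave AC50.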

Experiment [2] is described as follows: Natriuretic polypeptide receptor (hNpr1) antagonism - Pilot counterscreen GloSensor control cell line (AID 1347045; calls by dose curve; also: series mostly up to about 38 µM). In a few lines:
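The SNP-driven cGMP luminescence signal (50 uM, 20 min, room temperature) was measured in GloSensor HEK293 control cells. Compounds were tested as a LOPAC titration series and preincubated for 30-50 min.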

Experiment [3] addresses Atrial natriuretic peptide receptor 1 (Homo sapiens) (UniProt P16066). Kind of experiment: Natriuretic polypeptide receptor (hNpr1) antagonism - Pilot screen (AID 1347049; calls by dose curve;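 also: HEK293 cells with hNpr1 and GloSensor cGMP luciferase stimulated by 0.1 nM hNppA; agonist-evoked cGMP luminescence read 20 min after hNppA addition; series mostly up to about 58 µM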). In a few lines:
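Cells expressing receptor plus cGMP biosensor are seeded and incubated overnight at 37C, then loaded with GloSensor reagent (2% final) at room temperature for 2 h. Library compounds go on for 30 min. A pre-read precedes agonist (hNppA, 0.1 nM final) and a 20-min readout.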

Experiment [4] concerns the target Atrial natriuretic peptide receptor 2 (Homo sapiens) (UniProt P20594). Kind of experiment: Natriuretic polypeptide receptor (hNpr2) antagonism - Pilot subtype selectivity assay (AID 1347050; calls by dose curve). Put shortly: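 Read-out: GloSensor luminescence (CCD imager), baseline vs post-stimulation. HEK293 cells expressing hNpr2; compounds pre-incubated 30-50 min at ambient temperature; hNppC 1 nM final, 20 min.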

Experiment [5] is described as follows: NS1 protein of Zika virus - qHTS assay to identify small molecule inhibitors in human HEK 293 cells (AID 1347053). Also: series mostly up to about 46 µM; nearly all actives have a fitted effect of over 55% in size. Put shortly:
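Read-out is a two-antibody TR-FRET for ZIKV NS1, normalized between uninfected cells and infected cells. Compound added 1 h before MR766 infection at MOI 0.5; human HEK 293 cells incubated 24 h, 37 C.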
In general terms: Quantitative high-throughput screening tests each substance at several concentrations.

Experiment [6] addresses T1, Tyrosine-protein phosphatase non-receptor type substrate 1 (Homo sapiens) + Leukocyte surface antigen CD47 (Homo sapiens) (UniProt P78324+Q08722). Kind of experiment: CD47-SIRPalpha protein protein interaction - HTRF assay qHTS validation (AID 1347058; active = well fitted curve in the direction sought with a large enough effect in the signal ratio, not every such curve was filed as active; the % refers to the signal ratio; also: series mostly up to about 38 µM). In a few lines: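 Soluble extracellular domains (6His-CD47, Avi-tag-biotinylated SIRPalpha) in PBS pH 7.4 with 0.05% IGEPAL CA-630. Compounds were preincubated 30 min at RT with CD47 and anti-His-Eu, then SIRPalpha and SAV-XL665 were added. TR-FRET 665/615 ratio.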
In general terms: Time-resolved FRET reads energy transfer from a long-lived donor to a nearby acceptor.

Experiment [7] concerns the target T1, Tyrosine-protein phosphatase non-receptor type substrate 1 (Homo sapiens) + Leukocyte surface antigen CD47 (Homo sapiens). Kind of experiment: CD47-SIRPalpha protein protein interaction - Alpha assay qHTS validation (AID 1347059).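 Also: bead proximity luminescence from CD47 binding SIRPalpha after compound preincubation with SIRPalpha.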 In a few lines:
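In PBS (pH 7.4) with 0.05% IGEPAL CA-630, compound is preincubated with biotin-Avi-SIRPalpha ectodomain before His-CD47 ectodomain and affinity beads are added. Light-protected room-temperature incubations; AlphaScreen readout.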

Experiment [8] deals with Parathyroid hormone/parathyroid hormone-related peptide receptor (Homo sapiens) (UniProt Q03431). Kind of experiment: qHTS for PTHR1 Agonists: Optimization Screen against the NCGC LOPAC library (AID 1347079).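 Also: GloSensor cAMP luminescence in HEK-293 GP2 cells expressing human PTHR1 with IBMX.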 Put shortly:
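Signal increase flags agonism. GP2 cells, derived from HEK-293, express human PTHR1 and a GloSensor cAMP construct.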

Experiment [9] in a line: qHTS for Inhibitors of the Functional Ribonucleoprotein Complex (vRNP) of Lassa (LASV) Arenavirus: LASV Primary Screen - GLuc reporter signal (AID 1347082; calls by dose curve; tested in HEK293 reporter line; also: nearly all actives have a fitted effect of over 60% in size; also: potency is read from the fitted curve at half-maximal effect).
The nature of experiment [10]: P-glycoprotein substrates identified in KB-3-1 adenocarcinoma cell line, qHTS therapeutic library screen (AID 1346986). Also: nearly all actives have a fitted effect of over 60% in size. As for the experimental part:
The ATP-binding cassette transporters P-glycoprotein (P-gp) is known to limit brain penetration of many chemotherapy drugs. […] We used the CellTiter-Glo viability assay to test library compounds against the parental KB-3-1 human cervical adenocarcinoma cell line and the colchicine-selected sub-line KB-8-5-11 that over-expresses P-gp. KB-8-5-11 cells were also tested in the presence of a P-gp inhibitor (tariquidar) to assess reversability of transporter-mediated resistance. Of the tested compounds, a total of 90 P-gp substrates were identified including 55 newly identified P-gp substrates. Substrates were confirmed using an orthogonal killing assay against HEK-293 cells transfected with P-gp. As exemplars, we confirmed that AT7159 (cyclin-dependent kinase inhibitor); AT9283, (Janus kinase 2/3 inhibitor); ispinesib (kinesin spindle protein inhibitor); gedatolisib (PKI-587, phosphoinositide 3-kinase/mammalian target of rampamycin inhibitor); GSK-690693 (AKT inhibitor); and KW-2478 (heat shock protein 90 inhibitor) were substrates , and direct ATPase stimulation was assessed. ABCG2 was also found to confer high levels of resistance to AT9283, GSK-690693 and gedatolisib, while ispinesib, AT7519 and KW-2478 were weaker substrates.
The HeLa derivative cell line, KB-3-1, and its colchicine-selected, P-gp-overexpressing subline, KB-8-5-11 were maintained in DMEM with 10% FCS and Pen/Strep with glutamine at 37 degree C in 5% CO2. For KB-8-5-11 cells, colchicine was added to the medium at a concentration of 100 ng/mL. HEK-293 cells transfected with empty vector (pcDNA) or vector containing human ABCB1 (MDR-19) or ABCG2 (R-5) have been described previously (Robey, Lin, Qiu, Chan & Bates, 2011) and were maintained in EMEM supplemented with 10% FCS, Pen/Strep and glutamine with 2 mg/ml G418 to select for the expression of the transporter. Cultures were confirmed to be free of mycoplasma infection using the MycoAlert Mycoplasma Detection Kit (Lonza, Walkersville, MD). For the screen, assay medium was identical to culture medium except for KB-8-5-11 where colchicine was excluded from the medium.
All cell lines were plated into 1536-well plates at 500 cells/well in 5 uL media. Compounds were then pinned in dose-response using a 1536-head pin tool (Kalypsis, San Diego, CA) and plates were incubated at 37 degree C in 5% CO2 for an additional 72 h. CellTiter-Glo reagent (Promega) was dispensed into the wells, incubated for 5 min and luminescence was read on a ViewLux instrument (Perkin-Elmer). Cytotoxic compounds were defined as those that yielded a curve class of -1.1, -1.2, -2.1, -2.2, -2.3, or -2.4, a maximum response of >50% and an AC50 of < 10 uM. Cherry-picked hits from screening analysis were tested with both the KB pair of cell lines, and the pcDNA (empty vector control) and MDR-19 (P-gp overexpressing) pair were tested, in the absence and presence of tariquidar.

SMILES strings stand for the structures. Values joined by “and” are separate entries in the source; they are usually repeats but may differ in a detail not shown here. Equal entries are not always repeated. Results filed as inconclusive are left out. Active and inactive are the calls of the source. Unless noted, calls follow the shape of the dose curve; as a rule, active = well fitted curve in the direction sought with a large enough effect; inconclusive = small, poorly fitted or top-dose-only effect, or another doubt; inactive = no such curve, though single readings can be large; an effect the other way counts as inactive or inconclusive.

Chain of Parathyroid hormone/parathyroid hormone-related peptide receptor (Homo sapiens) (Q03431 whole entry, looked up): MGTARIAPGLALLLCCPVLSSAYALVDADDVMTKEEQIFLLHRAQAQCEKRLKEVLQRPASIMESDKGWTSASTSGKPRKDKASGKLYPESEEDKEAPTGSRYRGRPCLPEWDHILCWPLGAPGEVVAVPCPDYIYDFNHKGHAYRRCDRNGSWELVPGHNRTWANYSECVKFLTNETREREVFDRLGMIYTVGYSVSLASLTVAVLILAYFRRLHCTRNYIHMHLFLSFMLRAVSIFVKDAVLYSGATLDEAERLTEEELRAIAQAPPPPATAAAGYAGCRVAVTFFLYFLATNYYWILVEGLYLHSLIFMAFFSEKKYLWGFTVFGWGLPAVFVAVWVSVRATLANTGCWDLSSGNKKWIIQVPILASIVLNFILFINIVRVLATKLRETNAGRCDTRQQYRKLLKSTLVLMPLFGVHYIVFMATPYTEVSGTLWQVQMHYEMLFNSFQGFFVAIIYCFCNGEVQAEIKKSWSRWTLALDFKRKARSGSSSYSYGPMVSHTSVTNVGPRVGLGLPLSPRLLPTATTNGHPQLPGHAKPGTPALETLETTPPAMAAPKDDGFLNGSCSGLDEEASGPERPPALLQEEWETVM
Chain of Atrial natriuretic peptide receptor 1 (Homo sapiens) (P16066 whole entry, looked up): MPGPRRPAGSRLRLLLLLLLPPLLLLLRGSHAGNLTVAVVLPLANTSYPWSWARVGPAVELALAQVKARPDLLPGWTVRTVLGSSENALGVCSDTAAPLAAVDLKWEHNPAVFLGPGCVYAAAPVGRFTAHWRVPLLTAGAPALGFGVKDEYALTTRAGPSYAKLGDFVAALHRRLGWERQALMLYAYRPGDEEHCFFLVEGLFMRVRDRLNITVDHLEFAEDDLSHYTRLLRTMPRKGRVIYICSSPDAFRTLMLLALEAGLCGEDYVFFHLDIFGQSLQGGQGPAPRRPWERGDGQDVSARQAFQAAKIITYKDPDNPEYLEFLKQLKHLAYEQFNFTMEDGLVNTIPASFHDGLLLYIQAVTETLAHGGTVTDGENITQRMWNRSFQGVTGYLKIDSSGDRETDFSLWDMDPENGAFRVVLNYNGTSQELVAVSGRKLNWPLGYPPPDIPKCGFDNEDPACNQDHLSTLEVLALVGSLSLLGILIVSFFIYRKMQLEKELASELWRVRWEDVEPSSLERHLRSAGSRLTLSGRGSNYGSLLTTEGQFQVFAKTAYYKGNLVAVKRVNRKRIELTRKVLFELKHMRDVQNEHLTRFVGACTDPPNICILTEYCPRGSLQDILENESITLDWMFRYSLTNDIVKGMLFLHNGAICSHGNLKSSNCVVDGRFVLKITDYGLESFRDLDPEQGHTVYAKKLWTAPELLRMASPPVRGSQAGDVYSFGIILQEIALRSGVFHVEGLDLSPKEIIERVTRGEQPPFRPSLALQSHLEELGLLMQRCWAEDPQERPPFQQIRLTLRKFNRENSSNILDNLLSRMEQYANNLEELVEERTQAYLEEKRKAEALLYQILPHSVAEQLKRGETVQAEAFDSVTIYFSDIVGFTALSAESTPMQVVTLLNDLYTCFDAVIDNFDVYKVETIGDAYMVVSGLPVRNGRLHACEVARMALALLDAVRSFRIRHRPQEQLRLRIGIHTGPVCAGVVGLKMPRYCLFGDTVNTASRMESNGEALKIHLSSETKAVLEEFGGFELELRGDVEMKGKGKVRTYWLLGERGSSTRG
Chain of Atrial natriuretic peptide receptor 2 (Homo sapiens) (P20594 whole entry, looked up): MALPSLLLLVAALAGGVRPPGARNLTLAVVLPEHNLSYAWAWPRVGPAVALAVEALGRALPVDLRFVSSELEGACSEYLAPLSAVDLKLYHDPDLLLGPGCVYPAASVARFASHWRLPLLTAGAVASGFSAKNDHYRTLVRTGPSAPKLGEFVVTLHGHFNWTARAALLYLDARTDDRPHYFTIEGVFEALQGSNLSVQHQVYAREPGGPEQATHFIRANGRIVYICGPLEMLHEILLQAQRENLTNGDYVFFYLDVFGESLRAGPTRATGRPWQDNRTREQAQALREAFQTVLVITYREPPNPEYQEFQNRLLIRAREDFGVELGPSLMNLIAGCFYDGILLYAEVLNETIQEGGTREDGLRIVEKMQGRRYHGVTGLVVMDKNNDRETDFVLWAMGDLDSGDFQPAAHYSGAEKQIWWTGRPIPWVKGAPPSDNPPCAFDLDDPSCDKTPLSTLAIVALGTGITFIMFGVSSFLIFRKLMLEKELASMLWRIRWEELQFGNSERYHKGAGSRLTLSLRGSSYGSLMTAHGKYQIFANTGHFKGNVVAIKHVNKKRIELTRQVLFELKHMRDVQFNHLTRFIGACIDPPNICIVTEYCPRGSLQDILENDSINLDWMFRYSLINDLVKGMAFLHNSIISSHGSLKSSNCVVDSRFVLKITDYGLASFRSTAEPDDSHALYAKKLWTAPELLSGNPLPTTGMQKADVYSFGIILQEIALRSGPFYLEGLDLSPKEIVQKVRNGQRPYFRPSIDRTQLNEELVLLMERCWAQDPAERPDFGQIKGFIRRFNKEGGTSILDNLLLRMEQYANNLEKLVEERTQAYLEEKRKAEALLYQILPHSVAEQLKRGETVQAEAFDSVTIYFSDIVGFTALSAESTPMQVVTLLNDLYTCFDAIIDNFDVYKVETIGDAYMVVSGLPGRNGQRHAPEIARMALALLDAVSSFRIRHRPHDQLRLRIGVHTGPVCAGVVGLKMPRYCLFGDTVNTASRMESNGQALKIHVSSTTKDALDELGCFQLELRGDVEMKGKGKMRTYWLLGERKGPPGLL
T1 sequence (P78324 whole entry, looked up, the tested form may be a part): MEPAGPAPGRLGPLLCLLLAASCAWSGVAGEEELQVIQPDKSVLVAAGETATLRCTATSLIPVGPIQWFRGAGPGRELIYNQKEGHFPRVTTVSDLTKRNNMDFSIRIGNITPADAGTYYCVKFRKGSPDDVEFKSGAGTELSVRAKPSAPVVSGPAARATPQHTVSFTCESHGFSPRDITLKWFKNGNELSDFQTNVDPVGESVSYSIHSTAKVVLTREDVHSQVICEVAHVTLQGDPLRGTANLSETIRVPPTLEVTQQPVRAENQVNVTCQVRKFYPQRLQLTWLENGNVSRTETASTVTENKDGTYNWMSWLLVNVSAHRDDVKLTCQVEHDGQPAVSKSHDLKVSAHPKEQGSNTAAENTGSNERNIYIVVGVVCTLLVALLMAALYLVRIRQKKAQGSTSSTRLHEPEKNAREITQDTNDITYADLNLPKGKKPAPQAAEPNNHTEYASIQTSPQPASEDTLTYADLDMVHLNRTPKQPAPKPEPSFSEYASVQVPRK
T1 sequence (Q08722 whole entry, looked up, the tested form may be a part): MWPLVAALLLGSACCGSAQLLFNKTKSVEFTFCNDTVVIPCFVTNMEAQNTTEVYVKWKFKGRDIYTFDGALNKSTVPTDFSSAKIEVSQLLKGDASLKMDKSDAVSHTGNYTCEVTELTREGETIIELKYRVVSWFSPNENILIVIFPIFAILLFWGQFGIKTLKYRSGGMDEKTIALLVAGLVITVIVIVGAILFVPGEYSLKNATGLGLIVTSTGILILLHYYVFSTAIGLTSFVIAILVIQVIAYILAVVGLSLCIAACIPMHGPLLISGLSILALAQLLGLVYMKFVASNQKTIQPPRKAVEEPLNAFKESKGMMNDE

In the case of `NCC(O)c1ccc(O)cc1` (stereo unspecified), the Potency entry in experiment [1], in [2], in experiment [3], in experiment [4], in experiment [5] and in [9] was “inactive” each time. The outcome in [6], in [7] and in experiment [8] was inactive.
Regarding `Cc1ncc(CNC(=O)N(CCCl)N=O)c(N)n1`, the Potency entry in experiment [1], in experiment [2], in [3], in experiment [4], in experiment [5] and in experiment [9] was “inactive” throughout. The result in [6], in experiment [7] and in experiment [8] was inactive.
With `Fc1ccc(C(OCCN2CCN(CCCc3ccccc3)CC2)c2ccc(F)cc2)cc1`, the values for the Potency in experiment [1] and in experiment [9] were 10.5 µM (active) and 34.3 µM (active), respectively. Moreover, the Potency entry in [3] and in experiment [4] was “inactive” in each case. In addition, the result in experiment [6], in experiment [7] and in experiment [8] was inactive.
With `Nc1ccncc1`, the Potency entry in [1], in experiment [2], in experiment [3], in experiment [4], in experiment [5] and in [9] was “inactive” throughout. In addition, the result in experiment [6], in experiment [7] and in [8] was inactive.
In the case of `C[C@]12CCC(=O)C(O)=C1CC[C@@H]1[C@@H]2CC[C@]2(C)C(=O)CC[C@@H]12`, the Potency entry in [1], in experiment [3], in experiment [4], in experiment [5] and in experiment [9] was “inactive” throughout. In [8], the outcome was inactive.
Turning to `CC(CCc1ccccc1)NC(C)C(O)c1ccc(O)cc1` (stereo unspecified), the Potency result in [1], in experiment [2], in [3], in experiment [4], in [5] and in experiment [9] was “inactive” in each case. Further, the result in experiment [6], in experiment [7] and in experiment [8] was inactive.
For `Cc1cccc(C)c1NC(=O)CN1CCCC1=O`, the Potency result in experiment [1], in experiment [2], in experiment [3], in experiment [4], in [5] and in experiment [9] was “inactive” in each case. Further, the outcome in experiment [6], in [7] and in experiment [8] was inactive.
`CNCC(O)c1ccc(O)cc1` (stereo unspecified): the Potency result in experiment [10], in experiment [1], in experiment [2], in [3], in [4] and in [5] was “inactive” in each case. Besides, the Potency entry in experiment [9] was “inactive”. Also, the outcome in [6], in experiment [7] and in experiment [8] was inactive.
Regarding `CCOC(=O)C1(c2ccccc2)CCN(CCC(C#N)(c2ccccc2)c2ccccc2)CC1`, the Potency in [1] is 9.2 µM (active) and 15.8 µM (active).
For the molecule `CCCN1CCC[C@@H]2Cc3[nH]ncc3C[C@H]21`, the Potency entry in experiment [1], in experiment [2], in experiment [3], in experiment [4], in [5] and in experiment [9] was “inactive” throughout. The outcome in experiment [6], in [7] and in [8] was inactive.
As for `N#CC(C#N)=Cc1ccc(O)c(O)c1`, the Potency result in experiment [1], in [2], in experiment [3], in experiment [4], in [5] and in [9] was “inactive” throughout. Also, the outcome in [7] and in experiment [8] was inactive.

The values above are taken from PubChem BioAssay (NCATS).
